697 NFkB inh: inhibitors of PMA/ionomycin-induced NF-kB reporter, 697 cells, primary screen, B-cell NF-kB inhibitor project, cell-based, luminescence, uHTS; actives 0.33% (n = 330,000); 697 B-cell NF-kB luciferase reporter, 16 h; AID 435022, 2010; inhibition, % at 4 µM; in the data active = inhibition above about 35%
GalR3 antag: GalR3 antagonists in HEK293 cells, primary screen, cell-based, fluorescence readout; AID 651719, 2012; actives 0.44% (n = 360,000); inhibition, % at 3 µM; Galanin receptor type 3 (Homo sapiens), O60755; HEK293 GalR3-CNG cAMP membrane potential fluorescence; galR3 body fused to GalR1 C-terminus;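 active = inhibition above the screen-wide average plus 3 SD, cut at about 13% in these data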;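 note: forskolin and galanin both at EC90 stimulate the cells; cAMP rise reported by CNG channel membrane potential dye signal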
Target sequence (O60755 1-299 limits assumed): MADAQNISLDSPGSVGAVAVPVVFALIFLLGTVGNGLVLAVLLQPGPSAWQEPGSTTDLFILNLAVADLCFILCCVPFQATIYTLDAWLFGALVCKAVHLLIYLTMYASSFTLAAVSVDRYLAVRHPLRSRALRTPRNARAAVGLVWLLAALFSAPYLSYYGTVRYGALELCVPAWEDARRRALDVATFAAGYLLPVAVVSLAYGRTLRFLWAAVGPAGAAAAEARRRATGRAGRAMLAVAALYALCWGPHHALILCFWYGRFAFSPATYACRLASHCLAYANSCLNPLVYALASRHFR
COUP-TFII inh: NR2F2 transcriptional activity inhibitors, primary screen, cell-based, luciferase reporter, HEK293T, luminescence; HEK293T NGFI-A luciferase reporter; COUP transcription factor 2 (Homo sapiens), P24468; inhibition, % at 8.6 µM; actives 0.7% (n = 370,000);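 active = inhibition above a per-plate cutoff, mean inhibition of test wells between control levels plus 3 SD, cut at about 38% in these data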;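 note: cells cotransfected with COUP-TFII expression vector driving the NGFI-A reporter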
Target sequence (P24468 whole entry, looked up): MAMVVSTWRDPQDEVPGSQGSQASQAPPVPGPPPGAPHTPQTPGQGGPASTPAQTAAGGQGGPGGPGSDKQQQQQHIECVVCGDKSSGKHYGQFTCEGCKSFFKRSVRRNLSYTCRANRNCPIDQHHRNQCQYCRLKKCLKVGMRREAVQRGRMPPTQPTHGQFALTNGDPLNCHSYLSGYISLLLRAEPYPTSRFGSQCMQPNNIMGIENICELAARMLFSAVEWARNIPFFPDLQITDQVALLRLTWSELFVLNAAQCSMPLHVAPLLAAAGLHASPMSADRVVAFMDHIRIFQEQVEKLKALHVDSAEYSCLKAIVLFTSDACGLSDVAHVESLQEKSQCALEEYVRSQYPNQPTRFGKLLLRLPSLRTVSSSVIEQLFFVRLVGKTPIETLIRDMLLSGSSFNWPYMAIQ
Gli-Sufu antag: Gli-Sufu pathway antagonists, primary screen, luciferase luminescence, Sufu-KO-LIGHT cells, uHTS | Sufu-KO-LIGHT fibroblasts, Gli luciferase reporter luminescence | inhibition, % at 5 µM | actives 0.74% (n = 340,000);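 active = inhibition above about 55%, limit read from the data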
Jurkat NFkB inh: inhibitors of induced NF-kB luciferase reporter, primary screen, TCR NF-kB activation inhibitor project, cell-based, luminescence, uHTS. Jurkat, PMA/ionomycin-induced NF-kB luciferase reporter. inhibition, % at 4 µM. actives 0.53% (n = 330,000). AID 435003, 2010; in the data active = inhibition above about 50%
GalR3 antag conf: GalR3 antagonist hit confirmation, cell-based, fluorescence, triplicate. HEK293 GalR3 CNG cAMP biosensor, membrane potential fluorescence; galR3 fused to GalR1 carboxy tail; challenged with forskolin and galanin at EC90. actives 59% (n = 1,600). shares compounds with GalR3 antag. inhibition, % at 3 µM;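 active = inhibition above the primary screen's cutoff, the mean inhibition of all screened compounds plus 3 SD, cut at about 13% in these data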
CNG parental: nonspecific cAMP agonists in parental HEK-CNG cells, counter-screen for GalR3 antagonist project, cell-based, fluorescence, high throughput. shares compounds with GalR3 antag. HEK293-CNG parental cells, cAMP membrane potential fluorescence; normalised: DMSO wells 0%, forskolin wells 100%. activation, % at 3 µM. actives 10% (n = 1,600). AID 652268, 2013; in the data active = activation above about 1.3%
Of the large screens only hits and unclear results are named; the others gave an inactive call (follow-up assays come after a bar, where shown). Hits are enriched below; roughly 2% of the tested compounds scored in any of these assays.

O=C(NCC(c1ccccc1)c1ccccc1)[C@H](Cc1c[nH]c2ccccc12)NC1(C(=O)NC2CCCCC2)CCCCCC1	none (no result: 697 NFkB inh, GalR3 antag, Gli-Sufu antag, Jurkat NFkB inh)
COc1ccc(-c2cc(N)n(S(=O)(=O)c3c(F)c(F)c(F)c(F)c3F)n2)cc1OC	GalR3 antag 54 | GalR3 antag conf 60 | CNG parental inactive
CCCCCCc1c[nH]c2ccc(O)c(-c3ccccc3)c12	none (no result: 697 NFkB inh, GalR3 antag, Gli-Sufu antag, Jurkat NFkB inh)
O=C(NCc1ccc(Cl)cc1)C1C2C=CC3(CN(Cc4ccccc4)C(=O)C13)O2 (stereo not given)	none (no result: 697 NFkB inh, GalR3 antag, Gli-Sufu antag, Jurkat NFkB inh)
Cc1cc(=S)c2cccc(C)c2[nH]1	GalR3 antag 21 | GalR3 antag conf 30 | CNG parental inactive
CN(c1ccccc1)S(=O)(=O)c1cccc(NC(=O)CN2C(=O)NC3(CCCCC3)C2=O)c1	none
O=C(NCCN1C(=O)S/C(=C\c2ccc(OC(F)F)cc2)C1=O)c1cnccn1	GalR3 antag 15 | GalR3 antag conf inactive | CNG parental inactive
COc1ccc(C(=O)N/N=C/c2cc3ccccc3[nH]c2=O)cc1	none (no result: GalR3 antag) | GalR3 antag conf 60.2 | CNG parental inactive
COc1ccc(/C=N/NC(=O)C(Cc2c[nH]c3ccccc23)NC(=O)OCC(C)C)cc1[N+](=O)[O-] (stereo not given)	GalR3 antag 15 | GalR3 antag conf 26 | CNG parental inactive
Cc1ccc2[nH]c(=O)c(CN(Cc3ccccc3)Cc3nnnn3C3CCCC3)cc2c1	none
CC(=O)c1cccc(CN2CCN(CC=C(C)C)C(CCO)C2)c1 (stereo not given)	GalR3 antag 16 | GalR3 antag conf inactive | CNG parental inactive
Cn1cccc1C(=O)N1CCN(S(=O)(=O)c2ccc([N+](=O)[O-])cc2)CC1	none (no result: 697 NFkB inh, GalR3 antag, Gli-Sufu antag, Jurkat NFkB inh)
CCOC(=O)C1CCN(C(=O)Cc2cccc3ccccc23)CC1	GalR3 antag 16 | GalR3 antag conf inactive | CNG parental inactive
COc1ccc(-c2ccc(-c3cc(=O)oc4c(C(C)C)ccc(C)c34)cc2)cc1	GalR3 antag 23 (no result: Jurkat NFkB inh) | GalR3 antag conf 13 | CNG parental inactive
CCOc1ccc(N(CC(=O)Nc2ccc(C)c(C)c2)S(=O)(=O)c2c(C)noc2C)cc1	none
COC(=O)[C@H](C)NC(=O)[C@@H]1CCCN1C(=O)CNP(=O)(OCc1ccccc1)OCc1ccccc1	none (no result: 697 NFkB inh, GalR3 antag, Gli-Sufu antag, Jurkat NFkB inh)
C=CCN1C(=O)[C@@H](CC(=O)N2CCCC2)[C@]2(C(=O)OC)CCCCC=C12	none (no result: 697 NFkB inh, GalR3 antag, Gli-Sufu antag, Jurkat NFkB inh)
COc1cccc(C2=NN(C(=O)c3cccs3)C(O)(C(F)(F)F)C2)c1 (stereo not given)	GalR3 antag 13 | GalR3 antag conf inactive | CNG parental inactive
COc1ccc2c(c1)N[C@@](CCNC=O)(c1[nH]c3ccccc3c1CCNC=O)C2=O	none (no result: 697 NFkB inh, GalR3 antag, Gli-Sufu antag, Jurkat NFkB inh)
CC[C@H](CCCc1ccc(F)cc1)CN(Cc1ccc(OC)cc1)S(=O)(=O)c1ccc(C)cc1	none (no result: 697 NFkB inh, GalR3 antag, Gli-Sufu antag, Jurkat NFkB inh)
CC(=O)c1cccc(OCc2cc(C(=O)N(C)Cc3nccs3)no2)c1	none (no result: 697 NFkB inh, Gli-Sufu antag, Jurkat NFkB inh)
C=CCn1c(COc2ccc(Cl)cc2)nnc1SCC(=O)c1c(N)n(C)c(=O)n(C)c1=O	GalR3 antag 16 | GalR3 antag conf inactive | CNG parental inactive
COc1ccccc1C(=O)Nc1nnc([C@H]2C[C@H](O)[C@@H](CO)O2)s1	GalR3 antag 25 (no result: 697 NFkB inh, Gli-Sufu antag, Jurkat NFkB inh) | GalR3 antag conf inactive | CNG parental inactive
COc1ccc(-c2cc([C@H]3[C@@H]4C=CCC[C@@]4(C)C(=O)N3Cc3ccccc3)ccc2F)cc1OC	GalR3 antag 19.8 | GalR3 antag conf inactive | CNG parental inactive
CC1(C)CC(=O)C=C(Nc2ccccc2NC(=O)c2cc(Cl)ccc2F)C1	none (no result: 697 NFkB inh, GalR3 antag, Gli-Sufu antag, Jurkat NFkB inh)
CCOc1cccc(-c2nnc(SCC(=O)Nc3ccc4c(c3)OCO4)n2N)c1	none (no result: 697 NFkB inh, GalR3 antag, Gli-Sufu antag, Jurkat NFkB inh)
Cc1ccc(S(=O)(=O)NN2C(=O)c3ccccc3NC2c2ccccn2)cc1 (stereo not given)	GalR3 antag 14 | GalR3 antag conf inactive | CNG parental inactive
COc1ccc(C(=O)C2CCCN(C(=O)c3ccoc3C)C2)cc1F (stereo not given)	GalR3 antag 13 | GalR3 antag conf inactive | CNG parental inactive
Cc1cc(=O)[nH]c2ccc(S(=O)(=O)NC3CCCCC3)cc12	GalR3 antag 12.7 | GalR3 antag conf 38.3 | CNG parental inactive
O=C(O)Cc1csc(-c2cccc(F)c2)n1	none (no result: GalR3 antag) | GalR3 antag conf inactive | CNG parental inactive
Cc1ccc(-c2cc(C(=O)NN=Cc3ccc(N(C)C)cc3)[nH]n2)cc1C	none (no result: 697 NFkB inh, GalR3 antag, Gli-Sufu antag, Jurkat NFkB inh)
COc1ccc2cc(-c3cccnc3)ncc2c1	none
CCN(CC)c1ccc(Nc2cc3n(c(=O)n2)CCc2cc(OC)c(OC)cc2-3)cc1	GalR3 antag 47.5 | GalR3 antag conf 63.8 | CNG parental inactive
Cc1cc(OCC(=O)Nc2ccncc2)c(C)cc1Br	GalR3 antag 76.6 | GalR3 antag conf 116.8 | CNG parental inactive
COc1ccc(-n2c(SCc3ccc(C#N)cc3)nnc2-c2ccccn2)cc1	none
CC(=O)OCC(=O)Nc1ccc(Cl)cc1Cl	GalR3 antag 19 | GalR3 antag conf inactive | CNG parental inactive
CC(C)C[C@H](NC1(C(=O)NCCc2c[nH]c3ccccc23)CCN(C)CC1)C(=O)NCCCc1ccccc1	none (no result: 697 NFkB inh, GalR3 antag, Gli-Sufu antag, Jurkat NFkB inh)
Cc1cccc(N/C=C/C(=O)c2ccc(Cl)cc2)c1	none
CCC(=O)c1ccc(OCC(=O)Nc2cccc(S(=O)(=O)N3CCCCCC3)c2)cc1	GalR3 antag 98 | GalR3 antag conf 97 | CNG parental inactive
CCOc1ccc(-n2c(-c3ccccc3)c[nH]c2=S)cc1	none
O=c1[nH]c2cc(Cl)c([N+](=O)[O-])nc2[nH]1	GalR3 antag 24 (no result: Gli-Sufu antag) | GalR3 antag conf 24 | CNG parental inactive
COc1ccc(-n2c(SCc3ccc([N+](=O)[O-])cc3)nnc2-c2ccc(C)cc2)cc1	GalR3 antag 50 | GalR3 antag conf inactive | CNG parental inactive
Cc1ccc(NCCC(=O)c2cccs2)cc1Cl	none
Cc1ccc2c(c1)C(CS(=O)(=O)NCCc1ccccc1)NC2 (stereo not given)	none (no result: 697 NFkB inh, GalR3 antag, Gli-Sufu antag, Jurkat NFkB inh)
COc1ccc(-n2c(SCC(=O)Nc3cc(C)c(NC(=O)c4ccccc4)cc3OC)nnc2-c2ccco2)cc1	none (no result: 697 NFkB inh, GalR3 antag, Gli-Sufu antag, Jurkat NFkB inh)
Cc1ccc(/C=N/NC(=O)c2ccc3c(c2)OCCO3)s1	none

Source: PubChem BioAssay
